ChEMBL document CHEMBL1201862, “PubChem BioAssay data set” (2004)
Only a part of the results of these assays is listed, not drawn at random.

The compounds below were run against Acyl-homoserine lactone acylase PvdQ (Pseudomonas aeruginosa (strain LESB58)) (UniProt Q9I194) (assay: P. aeruginosa growth delay under iron chelation, dose response, absorbance, plate reader, cherry-picks (AID 602389)).
Type: functional

AbsAC35, active:
COc1ccc(C2=C(C=O)Cc3ccccc3O2)cc1 210 µM
N#Cc1cc(-c2ccccc2)cnc1Cl 74.1 µM
N#CN(Cc1ccccc1)Cc1ccccc1 477 µM
C#CCSc1ncc(-c2ccccc2)cn1 214 µM
C=CCOC(=O)c1ccc(-n2cnc(C)n2)nc1 89.1 µM
